Reference: PubChem BioAssay (NCI)
About 83,000 compounds went through this panel and 20% of them were active in at least one assay; those are over-represented in the sample as a whole.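 Assay: single dose, 48 h. Readout: percent growth (0 = no net growth; negative = cell death). Active: <10.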 The source made the active and inactive calls.

What was measured:
Assay in all cases: NCI-60 one-dose screen, 48 h (100 = growth as untreated, 0 = no growth, -100 = all killed)
Conditions in all cases: 10 µM unless noted
[1] = system: DU-145 prostate
[2] = system: K-562 leukemia
[3] = system: MALME-3M melanoma
[4] = system: MDA-MB-231 breast
[5] = system: RXF 393 renal
[6] = system: SF-268 CNS
[7] = system: SF-295 CNS
[8] = system: SF-539 CNS
[9] = system: UACC-257 melanoma
[10] = system: M14 melanoma
[11] = system: HCT-15 colon
[12] = system: HT29 colon
[13] = system: SNB-75 CNS
[14] = system: SNB-19 CNS
[15] = system: U251 CNS
[16] = system: PC-3 prostate
[17] = system: SK-MEL-5 melanoma
[18] = system: UACC-62 melanoma
[19] = system: LOX IMVI melanoma
[20] = system: SK-MEL-28 melanoma

Measured: growth

CCCCCCn1c(-c2ccc(C(=O)O/N=C(\N)c3ccc4ccccc4c3)cc2)nc(-c2ccccc2)c1-c1ccccc1
active: [2] -8.77% | [19] -88.6%
inactive: [1] 53.9% | [3] 71.5% | [4] 64.4% | [5] 35.1% | [6] 51.3% | [7] 70.1% | [8] 48.8% | [9] 82.2% | [10] 72.7% | [11] 49.3% | [12] 74.5% | [13] 16% | [14] 68.9% | [15] 50.2% | [16] 51.3% | [17] 68.2% | [18] 61.1% | [20] 72.9%

O=C1NC(=O)C(c2ccccc2)(c2ccccc2)N1Cc1cn(-c2c3ccccc3nc3ccccc23)nn1
inactive: [1] 91.2% | [2] 39.2% | [3] 104% | [4] 73.1% | [5] 85.6% | [6] 89.3% | [7] 99% | [8] 98.5% | [9] 89.1% | [10] 96.2% | [11] 59.9% | [12] 85.3% | [13] 85.1% | [14] 89.4% | [15] 91.2% | [16] 78% | [17] 82.2% | [18] 72.4% | [19] 78.2% | [20] 103%

COc1ccc(C2CC(c3ccc(Nc4ccnc5cc(Cl)ccc45)cc3)=NN2C=O)cc1 (stereo not given)
inactive: [1] 73.4% | [2] 17.4% | [3] 62% | [4] 78.8% | [5] 76.7% | [6] 58% | [7] 51.5% | [8] 94.6% | [9] 93.5% | [10] 50.5% | [11] 23.6% | [12] 33.2% | [13] 77.1% | [14] 81.5% | [15] 63.4% | [16] 72.3% | [17] 41.2% | [18] 54.5% | [19] 20% | [20] 74.9%

O=C(Nc1ccc(Cl)cc1F)c1cc(Cl)ccc1O
inactive: [1] 12.5% | [12] 19.5% | [14] 13.6%
active: [2] 4.51% | [3] -32.2% | [4] -34.5% | [5] -12.7% | [6] 7.67% | [7] -69.5% | [8] 4.82% | [9] -17.9% | [10] -12.3% | [11] -4.97% | [13] -6.93% | [15] 9.73% | [16] 0.161% | [17] -90.5% | [18] -41.2% | [19] -18.9% | [20] -3.71%

C[C@H](C(=O)Nc1ccc(S(N)(=O)=O)cc1)S(=O)(=O)c1ccccc1
inactive: [1] 108% | [2] 106% | [3] 101% | [4] 114% | [5] 88.1% | [6] 102% | [7] 94.6% | [8] 102% | [9] 103% | [10] 104% | [11] 98.1% | [12] 107% | [13] 96.9% | [14] 95.5% | [15] 97.5% | [16] 101% | [17] 99.2% | [18] 102% | [19] 98% | [20] 115%

CCc1ccc(Oc2c(-c3ccc(OCc4ccc(Cl)cc4)cc3O)n[nH]c2C(F)(F)F)cc1
inactive: [1] 15% | [4] 27.6% | [5] 65% | [6] 30% | [7] 88.1% | [8] 56.6% | [10] 30.5% | [11] 12.8% | [12] 86.1% | [13] 36.6% | [14] 25.4% | [16] 13.9% | [18] 17.9% | [20] 22.9%
active: [2] 3.36% | [3] -28.3% | [9] 6.85% | [15] 9.9% | [17] -14% | [19] 7.09%

COc1ccc2c(c1OC)C(=O)O[C@H]2[C@H]1c2c(cc3c(c2OC)OCO3)CCN1C
inactive: [1] 117% | [2] 66.4% | [3] 92.2% | [4] 104% | [5] 108% | [6] 110% | [7] 94.1% | [8] 98.9% | [9] 95.2% | [10] 94.8% | [11] 95.6% | [12] 104% | [13] 88.5% | [14] 103% | [15] 97.2% | [16] 90.1% | [17] 96.2% | [18] 109% | [19] 90.2% | [20] 100%

Cc1ncc(C(=O)Nc2ccc(CN3CCN(C)CC3)c(C(F)(F)F)c2)cc1C#Cc1ccc(N)nc1
inactive: [1] 18.1% | [7] 18.5% | [12] 18.1% | [14] 26.9% | [15] 17.6% | [16] 10.9%
active: [2] 5.34% | [3] -88.9% | [4] -64.3% | [5] -60.2% | [6] -11.9% | [8] -39.3% | [9] 0.961% | [10] -56.8% | [11] 6.59% | [13] -57.3% | [17] -100% | [18] -70.2% | [19] -94.9% | [20] -46.2%
